According to the supplement of paper PMC9694430:

Tests used:
Assay in all cases: thermal shift delta Tm vs DMSO control; higher = stronger stabilization (binding)
Settings in all cases: 12.5 µM; protein concentration 2 µM
[1] = test system: LOC_OS01G01410-cb001
Procedure, shortened: (§1)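 Rice kinase domain constructs, made in E. coli and purified, were placed in 96-well plates at 2 μM in 19.5 μl of 100 mM potassium phosphate pH 7.5, 150 mM NaCl, 10% glycerol and 5 × SYPRO Orange, with compound in DMSO. A temperature ramp from 25°C to 95°C at 0.05°C/s was used for differential scanning fluorimetry. The melting temperature shift is a triplicate mean compared with DMSO-only protein, derived from Boltzmann fits.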

[2] = test system: LOC_OS01G02750-cb003
Procedure, shortened: as §1

[3] = test system: LOC_OS01G10900-cb004
Procedure, shortened: as §1

[4] = test system: LOC_OS01G13800-cb001
Procedure, shortened: as §1

[5] = test system: LOC_OS01G14860-cb001
Procedure, shortened: as §1

[6] = test system: LOC_OS01G21960-cb002
Procedure, shortened: as §1

[7] = test system: LOC_OS01G39600-cb002
Procedure, shortened: as §1

[8] = test system: LOC_OS01G48390-cb002
Procedure, shortened: as §1

[9] = test system: LOC_OS01G51400-cb002
Procedure, shortened: as §1

[10] = test system: T1, LOC_OS01G52050-cb004
T1 sequence (whole entry): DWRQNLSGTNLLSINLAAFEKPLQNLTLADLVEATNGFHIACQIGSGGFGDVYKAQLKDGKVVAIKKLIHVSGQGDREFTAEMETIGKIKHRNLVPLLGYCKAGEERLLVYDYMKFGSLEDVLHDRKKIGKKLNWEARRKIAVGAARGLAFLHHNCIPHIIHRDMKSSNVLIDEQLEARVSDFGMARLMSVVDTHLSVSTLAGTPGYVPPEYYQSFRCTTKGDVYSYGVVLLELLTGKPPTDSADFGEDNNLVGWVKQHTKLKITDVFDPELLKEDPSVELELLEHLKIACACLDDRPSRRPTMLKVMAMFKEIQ
Procedure, shortened: as §1
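Note: purified Escherichia coli-expressed rice kinase domain construct.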

Row | SMILES | thermal shift delta Tm [1] [°C] | thermal shift delta Tm [2] [°C] | thermal shift delta Tm [3] [°C] | thermal shift delta Tm [4] [°C] | thermal shift delta Tm [5] [°C] | thermal shift delta Tm [6] [°C] | thermal shift delta Tm [7] [°C] | thermal shift delta Tm [8] [°C] | thermal shift delta Tm [9] [°C] | thermal shift delta Tm [10] [°C]
1 | C[C@H]1CNC(=O)c2cnn3ccc(nc23)N[C@H](C)c2cc(F)ccc2O1 | -0.06 | 4.66 | 3.91 | -0.18 | 0.3 | 1.05 | 0.15 | 1.46 | 0.22 | 4.57
2 | O=C(O)CCC(=O)Nc1ccc(Br)cn1 [Bikinin] | 0.12 | 0.77 | -0.24 | 0.21 | 1.54 | 0.85 | -0.26 | 0.5 | 0.37 | 0.34
3 | COc1cc2c(cc1OC)[C@@H]1C(=O)c3ccc4c(c3O[C@@H]1CO2)C=CC(C)(C)O4 [Deguelin] | 0.07 | 0.45 | 0.52 | 0.41 | 0.23 | 0.41 | -0.1 | 0.4 | -0.11 | 0.13
4 | N#Cc1c(O)c2c(-c3ccc(-c4ccccc4O)cc3)csc2[nH]c1=O | 0.93 | 1.74 | 0.92 | 1.23 | 0.8 | 1.72 | 0.7 | 0.95 | 0.44 | 0.93
5 | COc1ccc2c(c1)[C@]1(C[C@H]1c1ccc3c(/C=C/c4ccc(CN5C[C@@H](C)O[C@@H](C)C5)cc4)n[nH]c3c1)C(=O)N2 | 1.94 | 8.4 | 1.53 | -0.69 | 1.2 | 0.67 | 2.15 | 1.77 | 1.27 | 4.31
6 | CNC(=O)c1ccc(Nc2ncc(C(F)(F)F)c(NCc3nccnc3N(C)S(C)(=O)=O)n2)cc1 | 1.64 | 3.47 | 1.96 | -0.3 | 7.22 | 2.6 | 5.05 | 3.16 | 0.96 | 6.78
7 | Nc1ncnc2n[nH]c(Nc3ccc(F)cc3)c12 | 1.74 | 1.17 | 1.94 | -0.28 | 0.76 | 1.31 | 2.02 | 1.2 | 0.33 | 1.46
8 | CCN1C(=O)CNc2ncc(-c3ccc(-c4nc[nH]n4)nc3C)nc21 | 0.49 | -0.88 | 1.31 | 0.86 | 1.11 | 0.62 | -1.87 | 0.34 | -0.29 | -1.26
9 | OC1CCC(Nc2ncc3nc(Nc4c(F)cc(F)cc4F)n([C@H]4CCOC4)c3n2)CC1 (stereo not given in full) [Tanzisertib(CC-930)] | 0.32 | 0.43 | 0.32 | 0.7 | 0.73 | 0.08 | 0.06 | 0.2 | 0.08 | 2.88
10 | COc1cc2nccc(Oc3ccc(NC(=O)C4(C(=O)Nc5ccc(F)cc5)CC4)cc3)c2cc1OC [Cabozantinib malate (XL184)] | 0.01 | 0.45 | 0.03 | 0.12 | 0.34 | 0.57 | 0.26 | 3.62 | 0.63 | 0.38
11 | Nc1nc(Nc2ccc(S(N)(=O)=O)cc2)nn1C(=O)c1c(F)cccc1F | 4.86 | 1.06 | 0.71 | 0.59 | 5.95 | 1.73 | 4.79 | 5.9 | 0.49 | 5.43
12 | CC(C)c1c2cc(-c3ccnc(NC4CCC(NC5CCOCC5)CC4)n3)ccc2nn1C (stereo not given) | 1.15 | 4.38 | 1.83 | -0.3 | 7.15 | 2.64 | 1.1 | 2.74 | 0.39 | 2.13
13 | CCS(=O)(=O)c1cccc(-c2cc(C(=O)NC3CCN(C)CC3)c(C)c3[nH]c4ncc(C)cc4c23)c1 | 3.99 | 0.8 | 4.18 | -0.51 | 4.38 | 2.97 | 0.89 | 2.14 | 0.16 | 6.44
14 | CC(=O)Nc1nc(C)c(-c2ccc(Cl)c(S(=O)(=O)NCCO)c2)s1 | 0.98 | 1.63 | 1.52 | 0.63 | 0.16 | 1.07 | -0.18 | 0.24 | 0.16 | 0.93
15 | CNCc1ccc(-c2cc(-c3nc(-c4ccc(S(=O)(=O)C(C)C)cc4)cnc3N)on2)cc1 | 1.4 | 1.1 | 3 | 0.25 | 4.67 | 1.88 | 1.85 | 0.69 | 0.46 | 1.41
16 | CCCNC(=O)c1cn2ncnc(Nc3cc(C(=O)NC4CC4)ccc3C)c2c1C | 0.17 | 0.08 | -0.05 | -0.27 | 0.01 | -0.06 | 0.07 | -0.01 | 0.04 | 0.26
17 | NC1(c2ccc(-c3nc4ccn5c(=O)[nH]nc5c4cc3-c3ccccc3)cc2)CCC1 | 0.94 | -0.51 | 0.16 | 0.23 | 0.18 | -0.02 | 0.19 | 0.18 | -0.13 | 0.16
18 | CC(C)c1cnn2c(NCc3ccccc3-n3cccn3)nc(OC3CCCNC3)nc12 (stereo not given) | 0 | 1.24 | 0.29 | 0.99 | 0.39 | 1.47 | -0.1 | 0.28 | 0.35 | 0.43
19 | O=S(=O)(NCCNC/C=C/c1ccc(Br)cc1)c1cccc2cnccc12 | 0.28 | 0.92 | 3.17 | 0.66 | 0.58 | 1.16 | 0.27 | 1.8 | 0.23 | 0.48
20 | NCC(=O)Nc1ccc(-n2nc(C(F)(F)F)cc2-c2ccc3c(ccc4ccccc43)c2)cc1 | 1.11 | 6.14 | 0.31 | -0.76 | -0.8 | 0.55 | 2.28 | 0.79 | -0.21 | 2.4
21 | Cc1ccc(-n2nc(C(C)(C)C)cc2NC(=O)NCc2cc(F)ccc2Oc2ccc3c(cnn3CCO)c2)cc1 [Pexmetinib (ARRY-614)] | 0.56 | 1.41 | 0.65 | -0.01 | 0.85 | 1.27 | 0.75 | 1.8 | 0.36 | 1.87
22 | COc1cc(Nc2ncc(F)c(Nc3ccc4c(n3)N(COP(=O)(O)O)C(=O)C(C)(C)O4)n2)cc(OC)c1OC [Fostamatinib (R788)] | 1.98 | -0.16 | 0.33 | -0.55 | 4.38 | 3.63 | 9.1 | 0.22 | 0.49 | 6.23
23 | Cc1cc(N2CCOCC2)cc2[nH]c(-c3c(NC[C@@H](O)c4cccc(Cl)c4)cc[nH]c3=O)nc12 | 4.78 | 2.98 | -0.47 | 0.09 | 1.24 | 1.2 | 2.56 | 1.43 | 0.28 | 3.88
